Source: PubChem BioAssay
MCL1 BIM primary – disrupts human MCL1 binding to BIM-BH3 peptide; inhibition, % at 10.9 µM; GST-MCL1 / FITC-Bim-BH3 fluorescence polarization; actives 0.68% (n = 320,000); AID 2057;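 active = inhibition above the mean inhibition of all tested compounds plus 3 SD, set per campaign, cut at about 40% in these data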;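 note: higher means more loss of mP so more displacement of Bim peptide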
BCLXL inh – Bcl-xL (human) inhibition; Q07817; GST-Bcl-xL / FITC-Bim BH3 peptide fluorescence polarization; inhibition, % at 10.9 µM; actives 0.7% (n = 320,000);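 active = inhibition above the mean of all tested compounds plus 3 SD, cutoff set per campaign, cut at about 30% in these data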;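 note: inhibitors lower millipolarization by displacing the labeled peptide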
GLD-1 RNA inh – GLD-1-TGE RNA interaction inhibition (C. elegans) | Q17339 | purified GLD-1 + fluorescein TGE RNA, fluorescence polarization | inhibition, % at 5.96 µM | actives 0.44% (n = 320,000) | AID 2280;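 active = percent inhibition above a per-plate cutoff, the plate mean of test compounds plus 3 SD, cut at about 30% in these data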
Target sequence (Q17339 whole entry, looked up): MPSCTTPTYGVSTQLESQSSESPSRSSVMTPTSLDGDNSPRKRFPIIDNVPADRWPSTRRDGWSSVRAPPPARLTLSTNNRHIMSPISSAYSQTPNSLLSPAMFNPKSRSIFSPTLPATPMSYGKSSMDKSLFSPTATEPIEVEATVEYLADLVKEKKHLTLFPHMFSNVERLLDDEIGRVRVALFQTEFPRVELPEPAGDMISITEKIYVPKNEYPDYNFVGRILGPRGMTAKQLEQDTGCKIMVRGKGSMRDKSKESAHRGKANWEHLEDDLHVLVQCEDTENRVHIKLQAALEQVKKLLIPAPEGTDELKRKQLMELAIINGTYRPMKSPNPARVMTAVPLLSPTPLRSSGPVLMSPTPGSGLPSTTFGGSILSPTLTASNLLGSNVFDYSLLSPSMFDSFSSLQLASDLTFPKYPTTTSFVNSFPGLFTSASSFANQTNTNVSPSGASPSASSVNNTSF
Mcl1 Noxa PPI – Mcl-1/Noxa interaction inhibition. Q07820. TR-FRET Mcl-1/Noxa peptide binding, 2 h. inhibition, % at 21.7 µM. actives 1.5% (n = 220,000). AID 1022;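 active = compounds that cut the protein-peptide binding signal by more than 50% relative to plate controls in a single-dose test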;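 note: His-tagged Mcl-1 with rhodamine Noxa BH3 peptide and terbium anti-His antibody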
Mcl1 Bid PPI – disrupts binding of human Mcl-1 to Bid peptide; Q07820; actives 0.97% (n = 220,000); inhibition, % at 21.7 µM; AID 1021; TR-FRET Mcl-1/Bid-Dy647 peptide binding, 1536-well;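 active = compounds that cut the binding signal by more than half at the single screening dose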;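 note: His-tagged Mcl-1 with europium anti-His antibody binding Bid BH3 peptide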
Mcl-1 Bim block – inhibitors of Bim-Mcl-1 interaction, human; Bead-based flow cytometry, Bim peptide-Mcl-1 binding; inhibition, % at 10 µM; AID 1009; Q07820; actives 0.1% (n = 190,000); in the data active = inhibition above about 40%
Each line names hits and unclear results; the compound was inactive in the other large screens. Hits are enriched below; roughly 2.3% of the tested compounds scored in any of these assays.

CCOC(=O)N1CCN(c2c(NCCCN(CC)Cc3ccccc3)c(=O)c2=O)CC1	Mcl1 Noxa PPI 77
Cc1nn(C)c(C)c1NC(=O)c1ccccc1NC(=O)Nc1ccccc1	none (no result: Mcl-1 Bim block)
Cc1ccc2c(c1)c(C1=NC(=S)NC1=O)c(O)n2C	Mcl1 Noxa PPI 55
COc1cc(C(=O)NCc2ccc(C(=O)NCC(OC)OC)cc2)cc(OC)c1OC	Mcl1 Bid PPI 64
CCn1nc(C)c(NC(=O)/C=C/c2ccc(OC)c(COc3ccc(Cl)cc3Br)c2)c1C	Mcl1 Bid PPI 64
COc1cccc(C(=O)NCc2ccc3c(c2)cc(C)n3C)c1	none
CCOC(=O)c1ccccc1Nc1cc(C)nc2nc(C)nn12	Mcl1 Noxa PPI 58
O=C(C1=NN[C@@H]2C(=O)N(c3cccc(F)c3)C(=O)[C@H]12)c1ccc2ccccc2n1	none
NNc1nc2c(-c3ccc(Cl)cc3)nnn2c2ccccc12	Mcl1 Noxa PPI 68
CCOC(=O)Cc1nnc(Nc2cccc(C)c2)c2ccccc12	Mcl1 Bid PPI 64.5
Cn1c(=O)c2c(nc(CN3CCN(C(=O)c4ccco4)CC3)n2CC(=O)C(C)(C)C)n(C)c1=O	none (no result: Mcl1 Noxa PPI, Mcl1 Bid PPI, Mcl-1 Bim block)
CC(C)(C)CC(=O)O/N=C(\N)c1ccncc1	Mcl1 Bid PPI 82
O=c1c2ccccc2nc(COc2ccccc2)n1/N=C/c1cn[nH]c1-c1ccccc1	Mcl1 Bid PPI 56
CCNc1ccc(Br)cc(C(=O)/C=C/c2ccc(Cl)cc2)c1=O	Mcl1 Noxa PPI 82
N#CC1=C(N)OC2=C(CC/C2=C\c2ccccc2Cl)C1c1ccccc1Cl (stereo not drawn)	none
COc1ccc(SC[C@H](Cc2ccccc2)N2CC[C@@H](C(C)(C)C)CCC2=O)cc1	none (no result: Mcl1 Noxa PPI, Mcl1 Bid PPI, Mcl-1 Bim block)
Cc1ccc2nc(/C(C#N)=C\c3ccc(Oc4ccc(C(F)(F)F)cc4[N+](=O)[O-])cc3)[nH]c2c1	Mcl1 Noxa PPI 51.4
COc1ccccc1N1CCN(Cc2cc(=O)c(OCC(=O)NC(C)C)co2)CC1	none (no result: Mcl1 Noxa PPI, Mcl1 Bid PPI, Mcl-1 Bim block)
CCOC(=O)C1CCCN(C(=O)c2ccc(C(=O)c3ccccc3)cc2)C1 (stereo not drawn)	none (no result: Mcl1 Noxa PPI, Mcl1 Bid PPI, Mcl-1 Bim block)
Cc1sc2ncnc(NCCN3CCOCC3)c2c1C	Mcl1 Bid PPI 55
Fc1ccccc1-c1nc(-c2ccc(Br)o2)no1	none (no result: Mcl1 Noxa PPI, Mcl1 Bid PPI, Mcl-1 Bim block)
O=C(c1cc(-c2ccccc2O)on1)N1CCc2ccccc2C1	none
C=CCn1c(=O)/c(=C/c2ccc(O)cc2)s/c1=C(/C#N)c1nnc2n1CCCCC2	none
CC1CC(C)CN(CCOc2ccccc2-c2ccccc2)C1 (stereo not drawn)	Mcl1 Bid PPI 57
CN(C)CCNC(=O)c1ccc(Sc2ccc(Br)cc2)c([N+](=O)[O-])c1	none
C/C(N)=C(/C#N)C(=O)CSc1cc(Cl)ccc1Cl	none
N#Cc1c(OCC(=O)c2ccccc2)nc2c(c1-c1ccco1)CCc1ccccc1-2	BCLXL inh 34
COc1ccc(C(=O)NCC(=O)N2CCCCC2)cc1OC	none
CCC1Oc2ccc(C)cc2N(CC(=O)N(Cc2cccnc2)Cc2ccc(C)o2)C1=O (stereo not drawn)	Mcl1 Noxa PPI 64, Mcl1 Bid PPI 71
CCC1CSC(Nc2ccc(C(=O)/C=C/c3ccc(Br)cc3)cc2)=N1 (stereo not drawn)	none
CCN1C(=O)[C@@H]2[C@H](C1=O)[C@@H]1C(=O)Nc3ccccc3C(=O)N1[C@@H]2c1ccc(OC)cc1	none (no result: Mcl1 Noxa PPI, Mcl1 Bid PPI, Mcl-1 Bim block)
O=c1cc(CSc2nnc(-c3cccs3)n2Cc2ccccc2)nc2sc3ccccc3n12	Mcl1 Noxa PPI 59
CCOC(=O)C1=C(C)NC(C)=C(C(=O)OCC)C1C(=O)OCC(=O)NC(C)C	none
O=[N+]([O-])c1cc(Br)c(O)c(/C=N/Nc2nnnn2-c2cccc3ccccc23)c1	Mcl1 Bid PPI 66
Cc1ccc(/C=c2/sc3n(c2=O)CCCN=3)o1	none
C1CCCN(c2nc3nonc3nc2N2CCCCCC2)CC1	none
CC(=O)Nc1ccc(C2=NNC(=NCC3CCCO3)SC2)cc1 (stereo not drawn)	Mcl1 Noxa PPI 61
CC(C)(C)NCCOCCOc1ccccc1-c1ccccc1	Mcl1 Bid PPI 56
Fc1cccc(NC(=S)NNc2c3ccccc3nc3ccccc23)c1	Mcl1 Noxa PPI 80 (no result: MCL1 BIM primary, BCLXL inh, GLD-1 RNA inh)
COc1cc(OC)c(OC)cc1CN1CCCC(C(=O)N2CCCCC2)C1 (stereo not drawn)	Mcl1 Bid PPI 53
CCOC(=O)c1ccc(NC(=O)CC2S/C(=N/N=C/c3c[nH]c4ccccc34)NC2=O)cc1 (stereo not drawn)	Mcl1 Noxa PPI 61, Mcl1 Bid PPI 63 (no result: Mcl-1 Bim block)
CCn1c(/N=C/c2ccc(OC)cc2O)nc2ccccc21	none (no result: Mcl1 Noxa PPI, Mcl1 Bid PPI, Mcl-1 Bim block)
C/C(=N\NC(=O)c1ccccn1)c1ccc(Cl)cc1	none (no result: Mcl-1 Bim block)
c1ccc(CCNc2nc3ccccc3n3nnnc23)cc1	none
CC(OC(=O)c1ccc2c(c1)C(=O)N(Cc1ccncc1)C2=O)C(=O)Nc1cccc(Cl)c1Cl (stereo not drawn)	Mcl1 Bid PPI 64
Cc1nn(CC(=O)Nc2ccc3c(c2)nc2n3CCN(C3CCCCC3)C2)c(=O)c2ccccc12	Mcl1 Noxa PPI 70
